# From PubChem BioAssay AID1159580 (chemical genetic matrix, 2015)
# Values joined by “and” are separate entries in the source; they are usually repeats but may differ in a detail not shown here. Equal values may be shown once. The whole screen tested about 5,500 compounds, of which about 2,000 (36%) were called active. Roughly 18% stayed inconclusive and do not appear here. Some of the results follow. Values without a mark were called inactive. Rule as the data show it: active = normalized growth mostly below about 0.91 (no sharp cut-off); inconclusive = no clear call, values can overlap the other calls; inactive = mostly above about 0.92.
# Assay: chemical genetic growth profiling, strain panel (AID 1159580);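 also: tested at 20 µM; growth read once vehicle control cultures reached saturation at 30 °C; 1 = growth at the plate median or of vehicle wells; lower values mean less growth of the strain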
# Conditions: S. cerevisiae deletion strains, growth OD
smiles,measurement,setting,value
CC1(C)C2CC[C@]3(C)C(C(=O)C=C4[C@H]5C[C@@](C)(C(=O)O)CC[C@]5(C)CC[C@]43C)[C@@]2(C)CC[C@@H]1O (stereo partly specified),normalized growth,"locus YAL013W, strain DEP1, stronger effect = lower value",1.04
same,normalized growth,"locus YAL021C, strain ccr4, stronger effect = lower value",1.02
same,normalized growth,"locus YAL026C, strain drs2, stronger effect = lower value",0.881 (active)
same,normalized growth,"locus YAL030W, strain snc1, stronger effect = lower value",1
same,normalized growth,"locus YBL061C, strain skt5, stronger effect = lower value",0.972
same,normalized growth,"locus YBR009C, strain hhf1, stronger effect = lower value",0.861 (active)
same,normalized growth,"locus YBR021W, strain FUR4, stronger effect = lower value",1
same,normalized growth,"locus YBR023C, strain chs3, stronger effect = lower value",0.941
same,normalized growth,"locus YBR171W, strain sec66, stronger effect = lower value",1.02
same,normalized growth,"locus YBR229C, strain ROT2, stronger effect = lower value",1.04
same,normalized growth,"locus YBR231C, strain swc5, stronger effect = lower value",0.98
same,normalized growth,"locus YBR279W, strain paf1, stronger effect = lower value",0.948
same,normalized growth,"locus YCL011C, strain gbp2, stronger effect = lower value",0.923
same,normalized growth,"locus YCL016C, strain dcc1, stronger effect = lower value",0.944
same,normalized growth,"locus YCL029C, strain bik1, stronger effect = lower value",0.962
same,normalized growth,"locus YCL061C, strain MRC1, stronger effect = lower value",0.96
same,normalized growth,"locus YCL069W, strain vba3, stronger effect = lower value",0.955
same,normalized growth,"locus YCR088W, strain abp1, stronger effect = lower value",1.01
same,normalized growth,"locus YDL005C, strain med2, stronger effect = lower value",1
same,normalized growth,"locus YDL035C, strain GPR1, stronger effect = lower value",0.969
same,normalized growth,"locus YDL040C, strain nat1, stronger effect = lower value",0.995
same,normalized growth,"locus YDL074C, strain BRE1, stronger effect = lower value",1.02
same,normalized growth,"locus YDL101C, strain DUN1, stronger effect = lower value",1.02
same,normalized growth,"locus YDL134C, strain PPH21, stronger effect = lower value",1.03
same,normalized growth,"locus YDL185W, strain tfp1, stronger effect = lower value",1.01
same,normalized growth,"locus YDL192W, strain arf1, stronger effect = lower value",1.01
same,normalized growth,"locus YDR001C, strain nth1, stronger effect = lower value",1.02
same,normalized growth,"locus YDR069C, strain doa4, stronger effect = lower value",0.985
same,normalized growth,"locus YDR101C, strain arx1, stronger effect = lower value",0.988
same,normalized growth,"locus YDR137W, strain rgp1, stronger effect = lower value",0.743 (active)
same,normalized growth,"locus YDR150W, strain NUM1, stronger effect = lower value",1.06
same,normalized growth,"locus YDR159W, strain sac3, stronger effect = lower value",0.977
same,normalized growth,"locus YDR162C, strain NBP2, stronger effect = lower value",1.02
same,normalized growth,"locus YDR195W, strain ref2",1.1
same,normalized growth,"locus YDR297W, strain sur2, stronger effect = lower value",0.963
same,normalized growth,"locus YDR318W, strain mcm21, stronger effect = lower value",0.994
same,normalized growth,"locus YDR334W, strain swr1, stronger effect = lower value",1.04
same,normalized growth,"locus YDR335W, strain msn5, stronger effect = lower value",0.941
same,normalized growth,"locus YDR388W, stronger effect = lower value",1.01
same,normalized growth,"locus YDR392W, strain spt3, stronger effect = lower value",0.493 (active)
same,normalized growth,"locus YDR502C, strain sam2, stronger effect = lower value",1
same,normalized growth,"locus YEL003W, strain gim4, stronger effect = lower value",0.97
same,normalized growth,"locus YEL037C, strain rad23, stronger effect = lower value",1.01
same,normalized growth,"locus YEL061C, strain CIN8 (second series), stronger effect = lower value",0.983
same,normalized growth,"locus YEL061C, strain CIN8, stronger effect = lower value",1.04
same,normalized growth,"locus YER015W, strain faa2, stronger effect = lower value",0.933
same,normalized growth,"locus YER016W, strain bim1, stronger effect = lower value",1.02
same,normalized growth,"locus YER110C, stronger effect = lower value",1.01
same,normalized growth,"locus YER111C, strain swi4, stronger effect = lower value",1.01
same,normalized growth,"locus YER155C, strain BEM2 (second series), stronger effect = lower value",0.874
same,normalized growth,"locus YER155C, strain BEM2, stronger effect = lower value",1.05
same,normalized growth,"locus YER167W, strain BCK2, stronger effect = lower value",1.04
same,normalized growth,"locus YFR010W, strain ubp6, stronger effect = lower value",0.99
same,normalized growth,"locus YGL078C, strain dbp3, stronger effect = lower value",0.94
same,normalized growth,"locus YGL086W, strain mad1, stronger effect = lower value",1.01
same,normalized growth,"locus YGL167C, strain pmr1, stronger effect = lower value",1.02
same,normalized growth,"locus YGL173C, strain kem1, stronger effect = lower value",0.999
same,normalized growth,"locus YGL227W, strain vid30, stronger effect = lower value",1.02
same,normalized growth,"locus YGL240W, strain doc1, stronger effect = lower value",0.879 (active)
same,normalized growth,"locus YGL248W, strain PDE1, stronger effect = lower value",1.03
same,normalized growth,"locus YGL253W, strain hxk2, stronger effect = lower value",0.754 (active)
same,normalized growth,"locus YGR078C, strain PAC10, stronger effect = lower value",1.01
same,normalized growth,"locus YGR135W, strain pre9, stronger effect = lower value",0.985
same,normalized growth,"locus YGR229C, strain SMI1, stronger effect = lower value",0.984
same,normalized growth,"locus YGR252W, strain gcn5, stronger effect = lower value",0.935
same,normalized growth,"locus YHR013C, strain ard1, stronger effect = lower value",0.965
same,normalized growth,"locus YHR027C, strain rpn1, stronger effect = lower value",0.997
same,normalized growth,"locus YHR030C, strain SLT2, stronger effect = lower value",1.05 and 1.01
same,normalized growth,"locus YHR079C, strain IRE1 (second series), stronger effect = lower value",1
same,normalized growth,"locus YHR079C, strain IRE1, stronger effect = lower value",1.02
same,normalized growth,"locus YHR094C, strain hxt1, stronger effect = lower value",1.02
same,normalized growth,"locus YHR129C, strain ARP1, stronger effect = lower value",1.06
same,normalized growth,"locus YHR142W, strain chs7, stronger effect = lower value",0.78 (active)
same,normalized growth,"locus YHR200W, strain rpn10, stronger effect = lower value",0.999
same,normalized growth,"locus YIL066C, strain RNR3, stronger effect = lower value",1.03
same,normalized growth,"locus YIL073C, strain SPO22, stronger effect = lower value",0.994
same,normalized growth,"locus YIL125W, strain kgd1, stronger effect = lower value",1.03
same,normalized growth,"locus YIR030C, strain dcg1, stronger effect = lower value",1.01
same,normalized growth,"locus YJL092W, strain hpr5, stronger effect = lower value",1.01
same,normalized growth,"locus YJL095W, strain BCK1 (second series), stronger effect = lower value",0.83 (active)
same,normalized growth,"locus YJL095W, strain BCK1, stronger effect = lower value",1.04 and 1.01
same,normalized growth,"locus YJL115W, strain asf1, stronger effect = lower value",1.04
same,normalized growth,"locus YJL129C, strain trk1, stronger effect = lower value",0.921
same,normalized growth,"locus YJL134W, strain LCB3, stronger effect = lower value",1.03
same,normalized growth,"locus YJL154C, strain vps35, stronger effect = lower value",1.02
same,normalized growth,"locus YJL164C, strain tpk1, stronger effect = lower value",0.865 (active)
same,normalized growth,"locus YJL166W, strain qcr8, stronger effect = lower value",0.845 (active)
same,normalized growth,"locus YJL168C, strain set2, stronger effect = lower value",1.02
same,normalized growth,"locus YJL187C, strain SWE1 (second series), stronger effect = lower value",1
same,normalized growth,"locus YJR043C, strain POL32, stronger effect = lower value",0.969
same,normalized growth,"locus YJR066W, strain TOR1, stronger effect = lower value",0.96
